The values that follow come from PubChem BioAssay (NCATS).

Assay [1] in a line: Quantitative highthroughput screen to assess conditional lethalithy of NOMO1 cells grown in RPMI1640 with untreated serum (RPMI+s) (AID 1963876). Further: nearly all actives have a fitted effect of over 35% in size. Further: potency means the concentration at half of the fitted maximal effect.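 On viability: 100% = DMSO wells and 0% = empty wells without cells.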 The procedure, abridged:
(§1)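 Each medium arm—HPLM with 10% dialyzed FBS, or RPMI1640 with 5 mM glucose and 10% untreated or dialyzed FBS—was screened against an 11-point, 3-fold compound titration for 48 h at 37 °C, with CellTiter-Glo luminescence as endpoint.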

Assay [2] is described as follows: Quantitative highthroughput screen to assess conditional lethalithy of P12 Ichikawa cells grown in Human Plasma-Like Medium with dialyzed fetal bovine serum (HPLM+ds) (AID 1963879). Further: nearly all actives have a fitted effect of over 35% in size. Further: potency means the concentration at half of the fitted maximal effect. On viability: series mostly up to about 46 µM. Conditions: Potency: viability. Summed up: as §1
A short description of assay [3]: Quantitative highthroughput screen to assess conditional lethalithy of P12 Ichikawa cells grown in RPMI1640 with dialyzed fetal bovine serum (RPMI+ds) (AID 1963880). Further: nearly all actives have a fitted effect of over 35% in size. Further: potency means the concentration at half of the fitted maximal effect.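 On viability: 100% = DMSO wells and 0% = empty wells on each plate.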 Conditions: Potency: P12-Ichikawa viability. The procedure, abridged:
as §1

A short description of assay [4]: Quantitative highthroughput screen to assess conditional lethalithy of P12 Ichikawa cells grown in RPMI1640 with untreated serum (RPMI+s) (AID 1963881). Further: nearly all actives have a fitted effect of over 35% in size. Further: potency means the concentration at half of the fitted maximal effect.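 On viability: series mostly up to about 46 µM; 100% = DMSO wells and 0% = empty wells without cells.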 Conditions: Potency: viability. The procedure, abridged: as §1
Assay [5] in a line: Quantitative highthroughput screen to assess conditional lethalithy of SEM cells grown in Human Plasma-Like Medium with dialyzed fetal bovine serum (HPLM+ds) (AID 1963882). Further: nearly all actives have a fitted effect of over 35% in size. Further: potency means the concentration at half of the fitted maximal effect. On viability: series mostly up to about 46 µM. The procedure, abridged: as §1
A short description of assay [6]: Quantitative highthroughput screen to assess conditional lethalithy of SEM cells grown in RPMI1640 with unreated serum (RPMI+s) (AID 1963883). Further: nearly all actives have a fitted effect of over 35% in size. Further: potency means the concentration at half of the fitted maximal effect.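 On viability: 100% = DMSO wells and 0% = empty wells without cells.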 Summed up: as §1
Assay [7] is described as follows: Quantitative highthroughput screen to assess conditional lethalithy of SEM cells grown in RPMI1640 with dialyzed fetal bovine serum (RPMI+ds) (AID 1963884). Further: nearly all actives have a fitted effect of over 35% in size. Further: potency means the concentration at half of the fitted maximal effect.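 On viability: series mostly up to about 46 µM; 100% = DMSO control wells and 0% = empty wells without cells.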 Summed up: as §1
The nature of assay [8]: Quantitative highthroughput screen to assess conditional lethalithy of NOMO1 cells grown in Human Plasma-Like Medium with dialyzed fetal bovine serum (HPLM+ds) (AID 1963878). Further: nearly all actives have a fitted effect of over 35% in size. Further: potency means the concentration at half of the fitted maximal effect.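 On viability: 100% = DMSO wells and 0% = empty wells on each plate.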 The procedure, abridged:
as §1

A short description of assay [9]: Cellular viability qHTS for adrenocortical cancer (ACC) cell line SW-13 (AID 1963989).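 Further: cells grown in serum-free medium with ITS supplement; on the % scale 0 is the no-effect control and ±100 the full control effect; nearly all actives have a fitted effect of over 65% in size.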 Conditions: SW-13 ACC cells viability, CellTiter-Glo, 48 h; activity (max response): stronger effect = lower value. The procedure, abridged: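 Viability was read as CellTiter-Glo luminescence after 48 h compound treatment (up to 46 uM final) of SW-13 cells grown serum-free; titration curves were fit with a four-parameter logistic model to give IC50 and efficacy.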
On the technique in general: In qHTS, concentration-response curves come from the screen itself.

Assay [10] is described as follows: Cellular viability qHTS for adrenocortical cancer (ACC) cell line NCI-H295R (AID 1963990).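 Further: 0% = DMSO only wells and -100% = full killing with cytotoxic reference compound; nearly all actives have a fitted effect of over 60% in size.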 Summed up: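 CellTiter-Glo ATP luminescence, read 48 h after compound addition, measured viability of NCI-H295R adrenocortical cells grown serum-free with ITS. Final concentrations spanned up to 46 uM. Data normalized to DMSO and doxorubicin, fitted for IC50 and maximal response.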

Assay [11] can be described thus: Quantitative highthroughput screen to assess conditional lethalithy of NOMO1 cells grown in RPMI1640 with dialyzed fetal bovine serum (RPMI+ds) (AID 1963877).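 Further: series mostly up to about 46 µM; 100% = DMSO control wells and 0% = empty wells; nearly all actives have a fitted effect of over 30% in size.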 Summed up:
as §1

Molecules are shown by their SMILES. Inconclusive results are not listed. Values without a mark were called inactive. Activity calls are given as the source filed them. The call rests on the fitted dose curve; in most records, active means well fitted curve in the direction sought with a large enough effect; inconclusive means small, poorly fitted or top-dose-only effect, or another doubt; inactive means no such curve, though single readings can be large; an effect the other way counts as inactive or inconclusive.

Take `Cc1[nH]c(C=C2C(=O)Nc3ccccc32)c(C)c1CCC(=O)O`: the Potency is 14.8 µM (active) in [1], 9.35 µM (active) in [2], 18.7 µM (active) in [3] and 13.2 µM (active) in assay [4].
As to `CC(C)(C)c1[nH]cnc1C=c1[nH]c(=O)c(=Cc2ccccc2)[nH]c1=O`, the Potency in [1] is 0.0068 µM (active); in assay [2], 0.0061 µM (active); in assay [3] it was 0.0108 µM (active); in assay [4] it was 0.0086 µM (active); in [5], 0.0048 µM (active); in assay [6], 0.0061 µM (active). Also, the Potency in assay [7] was 0.0061 µM (active).
Consider `O=C(O)c1ccc(-c2cc3cccnc3c(-c3ccc4nonc4c3)n2)cc1`, for which the Potency entry in assay [1], in assay [2] and in [4] was “inactive” in each case.
In the case of `CC(=O)C1=C(O)C=C2Oc3c(C(C)=O)c(O)c(C)c(O)c3C2(C)C1=O` (stereo not given), the Potency in [1] is 0.296 µM (active); in [2], 1.48 µM (active); in assay [3], 2.96 µM (active); in [4] it was 1.32 µM (active). In addition, in assay [6], the Potency result was “inactive”.
For `COc1ccc(-c2ccc3c(N4CCOC[C@H]4C)nc(N4CCOC[C@H]4C)nc3n2)cc1CO`, the Potency in assay [1] and in assay [2] was 18.7 µM (active) in each case.
For `CC1(C)O[C@H]2C[C@@H]3[C@H]4CCC5=CC(=O)C=C[C@]5(C)[C@@]4(F)[C@@H](O)C[C@]3(C)[C@]2(C(=O)CO)O1`, the Potency was 9.35 µM (active) in [1], 0.264 µM (active) in assay [3] and 0.743 µM (active) in assay [4].
On to `C=CCNc1c(O)cc2c(O)c1C[C@@H](C)C[C@H](OC)[C@@H](O)[C@@H](C)C=C(C)[C@H](OC(N)=O)[C@@H](OC)C=CC=C(C)C(=O)N2`, for which the Potency in assay [1] is 10.5 µM (active); in assay [8] it was 13.2 µM (active); in assay [6], 0.833 µM (active); in assay [7] it was 0.833 µM (active).
As for `C=CC(=O)Nc1cc(NC(=O)c2ccc(C)c(NC(=O)c3ccno3)c2)cc(C(F)(F)F)c1`, the Potency result in [1], in assay [2], in [4], in assay [5] and in assay [6] was “inactive” throughout.
Consider `COC[C@@H](c1ccc(C(F)(F)F)cc1)N1CCN(C2(C)CCN(C(=O)c3c(C)ncnc3C)CC2)C[C@H]1C`, for which, in assay [1], the Potency was 2.35 µM (active). Besides, the Potency entry in [2], in assay [3] and in assay [4] was “inactive” throughout. In addition, the activity (max response) in assay [9] was -14.2%.
Turning to `CC1COC2(CCN(c3nc(=O)c4cc(C(F)(F)F)cc([N+](=O)[O-])c4s3)CC2)O1` (stereo not given), the Potency result in [1] and in [10] was “inactive” throughout. The activity (max response) in [9] is -6.91%.
For the compound `CCCNC(=O)[C@H]1O[C@H]1C(=O)N[C@H](C(=O)N1CCC[C@@H]1C(=O)OC)C(C)CC` (stereo not given in full), the Potency is 13.2 µM (active) in assay [1], 16.6 µM (active) in assay [3], 20.9 µM (active) in [5] and 14.8 µM (active) in [6].
With `C[C@@]12C[C@@]3(O)O[C@@H](O1)[C@]1(COC(=O)c4ccccc4)[C@@H]3C[C@@]12O[C@@H]1O[C@H](CO)[C@@H](O)[C@H](O)[C@@H]1O`, the Potency entry in assay [1], in assay [3], in assay [4], in assay [5], in assay [6] and in assay [7] was “inactive” in each case.
Turning to `COc1cc([C@H]2Oc3cc([C@H]4Oc5cc(O)cc(O)c5C(=O)[C@H]4O)ccc3O[C@H]2CO)ccc1O`, the Potency entry in assay [11], in [8], in assay [2], in [3] and in [6] was “inactive” each time.
With `NC(=O)NN=Cc1ccc([N+](=O)[O-])o1`, the Potency entry in assay [11], in [8], in assay [2], in assay [3], in assay [4] and in [5] was “inactive” in each case. In addition, the Potency entry in [6] and in assay [7] was “inactive” throughout.
`O=C(OCC#CCSc1nnc(-c2cccc3ccccc23)o1)c1cc2ccccc2s1`: the Potency entry in assay [11], in assay [8], in assay [2], in assay [3], in [4] and in assay [5] was “inactive” throughout. The Potency result in [6] and in assay [7] was “inactive” each time.
Regarding `CC(=O)SC[C@@H](C)C(=O)N1CCC[C@H]1C(=O)N[C@@H](Cc1ccccc1)C(=O)O`, the Potency entry in assay [11], in [8], in assay [3], in assay [4], in assay [6] and in assay [7] was “inactive” in each case. The Potency entry in assay [10] is “inactive”. Besides, the activity (max response) in assay [9] was 16.6%.
`O=C1Nc2ccc(Cl)cc2C(C#CC2CC2)(C(F)(F)F)O1` (stereo not given): the Potency entry in assay [11], in assay [8], in assay [2], in assay [5] and in [6] was “inactive” each time.
Regarding `CN[C@@H](C)C(=O)N[C@H]1CCCC[C@H]2CC[C@@H](C(=O)N[C@@H](c3ccccc3)c3cn(CCCCc4ccc(CCCCn5cc([C@@H](NC(=O)[C@@H]6CC[C@@H]7CCCC[C@H](NC(=O)[C@H](C)NC)C(=O)N76)c6ccccc6)nn5)cc4)nn3)N2C1=O`, the Potency entry in assay [1], in assay [3], in assay [4] and in [5] was “inactive” in each case. Moreover, in [9], the activity (max response) was -2.95%.
On to `CCOC(=O)[C@H]1O[C@H]1C(=O)N[C@@H](CC(C)C)C(=O)NCCC(C)C`, for which the Potency in assay [1] was 23.5 µM (active). Further, the Potency entry in assay [3], in [4], in assay [5] and in [6] was “inactive” in each case.
For `CN(C(Cc1ccc(OS(=O)(=O)c2cccc3cnccc23)cc1)C(=O)N1CCN(c2ccccc2)CC1)S(=O)(=O)c1cccc2cnccc12` (stereo not given), the Potency entry in [1] and in [10] was “inactive” in each case. Besides, the Potency in assay [3] is 18.7 µM (active); in assay [4], 14.8 µM (active). For the same compound, in [9], the activity (max response) is 5.6%.
`CC=CC[C@@H](C)C(=O)[C@H]1C(=O)N[C@@H](C(C)C)C(=O)N(C)CC(=O)N(C)[C@@H](CC(C)C)C(=O)N[C@@H](C(C)C)C(=O)N(C)[C@@H](CC(C)C)C(=O)N[C@@H](C)C(=O)N[C@H](C)C(=O)N(C)[C@@H](CC(C)C)C(=O)N(C)[C@@H](CC(C)C)C(=O)N(C)[C@@H](C(C)C)C(=O)N1C`: the Potency result in assay [1] is “inactive”. Further, the Potency in assay [6] was 14.8 µM (active).
For the compound `C[C@H]1[C@H](O)O[C@@H]2O[C@@]3(C)CC[C@@H]4[C@H](C)CC[C@@H]1[C@@]24OO3`, the Potency is 1.87 µM (active) in [1]; 2.96 µM (active) in [4]; 4.18 µM (active) in assay [5]; 4.69 µM (active) in assay [6]; 3.32 µM (active) in assay [7].
In the case of `C#C[C@]1(O)CC[C@@H]2[C@@H]3CCc4cc(O)ccc4[C@H]3CC[C@@]21C`, the Potency entry in assay [1] was “inactive”. Moreover, the Potency was 16.6 µM (active) in [3] and 14.8 µM (active) in assay [5].
